# Source: PubChem
# Compounds with a hit are over-represented: about 3.9% of the library has one in this group of screens.
# aSyn UTR inh: MLPCN primary screen, SNCA 5' untranslated region; alpha-synuclein 5'UTR reporter, inhibitor activity; inhibition, % (tested at 7.5 µM); 300,000 tested, 0.82% active; AID 1813; in the data active = inhibition above about 60%; inconclusive = no clear call, values can overlap the other calls;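 note: H4 neuroglioblastoma cells stably carrying SNCA 5'UTR luciferase fusion; 0% = DMSO wells and 100% = positive control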
# HSP90 refold inh: blocks HSP90-mediated luciferase refolding in reticulocyte lysate. Rabbit reticulocyte lysate, luciferase refolding luminescence, 3 h. inhibition, % at 5.6 µM. 290,000 tested, 0.91% active. AID 1789;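 active = inhibition above the screen-wide mean plus 3 SD, computed separately per campaign, cut at about 16% in these data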;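 note: 0% = DMSO wells and 100% = 60 µM geldanamycin wells; inhibitors lower the luminescence because luciferase stays unfolded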
# TROY NFkB inh: blocks TROY-dependent signaling in reporter cells | Q293 LMP1-TROYcd NF-kB luciferase reporter, 4 h | inhibition, % at 10 µM | 360,000 tested, 0.98% active;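 active = compounds whose plate-normalised and pattern-corrected inhibition of the luciferase reporter signal at the single screening dose is 50% or more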
# HIF-2a block: inhibitors of HIF-2a. 786-0 RCC cells HIF-2a reporter, luciferase luminescence, overnight. inhibition, % at 18.8 µM. 360,000 tested, 0.72% active. AID 624352;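 active = inhibition of the luminescence signal of 40% or more relative to plate controls, in a single-dose primary screen at 18.75 µM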
# TWEAK Fn14 block: blocks TWEAK-Fn14 interaction in a reporter cell assay; TWEAK-stimulated Fn14 reporter cells, luciferase luminescence, 8 h; inhibition, % at 10 µM; 360,000 tested, 2% active; in the data active = inhibition above about 50%
# C8 TRAIL sens: caspase-8 TRAIL sensitization; NB7+C8 cells + TRAIL, ATPlite viability luminescence; inhibition (viability loss, TRAIL sensitization), % at 10 µM; 360,000 tested, 1% active; AID 624354;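 active = compounds causing at least 50% loss of cell viability in the single-dose screen, relative to plate controls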
# * hit, by the source's call; ? = inconclusive; nt = no result shown.
SMILES,aSyn UTR inh,HSP90 refold inh,TROY NFkB inh,HIF-2a block,TWEAK Fn14 block,C8 TRAIL sens
CC(C)c1ccc(Nc2nnc(SCC(=O)Nc3ncc(S(=O)(=O)c4ccc([N+](=O)[O-])cc4)s3)s2)cc1,-66.5,1.2,-5.1,-113.3,-5.7,76.3*
CCCCOc1ccc(NC(=O)C(=O)NCCCn2ccnc2)cc1,66.1*,0.2,-6.2,21.3,-8.0,-1.7
COc1ccccc1-c1ccc([C@@H]2C[C@H]3[C@H](CON3C)CN2C(=O)c2ccc(-c3ccccc3)cc2)cc1,nt,nt,3.2,-9.4,15.9,7.7
c1ccc2c(-c3ccc4nncn4c3)cncc2c1,nt,nt,39.9,4.5,78.0*,-11.9
CC(C)(C)c1ccc(C(=O)Nc2ccc(Cl)cc2)cc1,-109.9,-4.8,-78.6,-174.9,-28.2,20.3
COCCNC(=O)/C(C#N)=C/c1cccc(/C=C(\C#N)C(=O)NCCOC)c1,10.3,-4.4,28.2,39.6,65.4*,28.1
CCOC(=O)N(C)C[C@@H]1OCc2cnnn2CCCC(=O)N([C@H](C)CO)C[C@H]1C,nt,nt,4.2,0.4,10.7,1.5
Cc1ccc(F)cc1CNC(=O)c1cc(COc2ccc3ncccc3c2)on1,16.9,-0.2,45.9,10.2,75.3*,15.0
COc1ccc(/C=N/OCC(=O)NC(c2ccccc2)c2ccccc2)cc1OC,32.9,3.6,25.5,12.5,51.8*,27.6
CCOc1ccc(OCCCC(=O)N(CC)CC(=O)Nc2c(F)cccc2F)cc1,nt,nt,-12.5,10.7,-12.4,-4.2
CCc1nc2c(OCc3ccc(F)c(F)c3)cccn2c1N(C)C(=O)c1ccc(C)cc1,nt,nt,-5.2,2.7,-18.3,-18.1
Cc1ccc2c(c1)c(N=Nc1cccc(C(=O)O)c1)c(O)n2C,-7.1,-0.1,-21.3,-24.7,-18.3,1.9
CC1(c2nnnn2Cc2ccccc2)CCC(=O)N1Cc1cccs1 (stereo not drawn),nt,nt,11.8,3.5,-0.5,-0.1
C=CCNC(=S)N/N=C/c1ccc(C(F)(F)F)cc1,0.9,0.1,17.3,-48.9,22.2,51.0*
Cc1cc(C)n2nc(C(=O)OCC(=O)N(CC(C)C)C3CCS(=O)(=O)C3)nc2n1 (stereo not drawn),nt,nt,17.2,14.9,-6.3,11.6
FC(F)(F)c1cc(C(F)(F)F)c2ccc(N3CCN(c4ccc(Cl)cc4)CC3)nc2n1,0.2,-1.0,-5.0,5.2,-11.6,2.8
CCCCCCN1C[C@@H](n2cc(-c3ccc(F)cc3)nn2)[C@H](O)C[C@@H]1c1ccc(Cl)cc1,nt,nt,41.1,-84.5,44.2,44.1
CN(Cc1ccccc1)C(=O)c1ccc(NC(=O)Cc2cccc(NC(=O)C3CCCN(C(=O)C4CCC4)C3)c2)cc1 (stereo not drawn),nt,nt,8.7,9.0,-5.5,4.1
CC(C)NC(=O)C1(C)CCN1C(=O)c1ccccc1F (stereo not drawn),nt,nt,10.0,3.0,-10.8,15.2
Cc1c(C(=O)C(=O)N2c3ccc(F)cc3CCC2C)c2ccccc2n1C (stereo not drawn),61.7*,-0.2,19.0,18.3,8.5,-15.1
CSc1ccc(/C=N/NC(=O)c2ccc(-n3cnnn3)cc2)cc1,nt,nt,35.3,2.6,55.2*,0.7
COCCOC(=O)CSc1ncccc1-c1nc2cc(C)c(C)cc2[nH]1,-22.6,-0.4,-61.7,-154.1,-32.4,65.4*
COc1ccc(COCC(O)CN2CCN(S(=O)(=O)c3c(F)cccc3F)CC2)cc1OC (stereo not drawn),nt,nt,10.4,-1.7,-4.4,-10.2
COc1cccc(OC)c1C(=O)Nc1cccc(-c2ccc(N3CCOCC3)nn2)c1,-47.6,nt,-46.0,-136.1,-15.0,72.8*
C[C@@H]1Cn2cnc(C(=O)N[C@@H](C)c3ccccc3)c2C(=O)N1,nt,nt,-0.1,-7.5,10.4,-6.6
SMILES,aSyn UTR inh,HSP90 refold inh,TROY NFkB inh,HIF-2a block,TWEAK Fn14 block,C8 TRAIL sens
OC(c1ccc(Cl)cc1)c1ncc(-c2ccccc2Cl)[nH]1 (stereo not drawn),nt,nt,-33.0,-149.5,-0.2,-29.4
Cc1nc2ccccc2c(=O)n1/N=C/c1c(O)ccc2oc3c(c12)CCCC3,85.7*,4.3,19.4,14.2,13.3,14.3
CCCC(=O)Nc1ccc(C2C(=O)c3ccccc3C2=O)cc1,-18.0,6.8,-26.9,-136.0,-7.0,75.9*
Brc1ccc2[nH]c3c(N4CCc5ccccc5C4)ncnc3c2c1,-43.3,2.2,nt,nt,nt,nt
O=C(CCl)N1CCN(S(=O)(=O)c2ccc3c(c2)CCC3)CC1,nt,nt,8.9,25.2,10.7,91.1*
COc1cccc(C(=O)N2CCC[C@H]2C(=O)N2CCC[C@H]2C(=O)N[C@@H](C)c2ccccc2)c1,nt,nt,-1.2,12.5,1.9,-4.0
Cc1ccnc2nc(C(=O)OCC(=O)Nc3ccc4c(c3)OCCO4)nn12,nt,nt,4.4,-24.9,-15.4,0.5
CC(C)(C)c1cc(CCC(=O)NNC(=S)NC(=O)c2ccccc2)cc(C(C)(C)C)c1O,65.8*,-2.2,5.2,21.9,36.0,20.9
Cc1nnc(NC(=O)CSc2ccc(-c3ccc(Cl)cc3)nn2)s1,-43.4,-0.7,-21.8,-26.6,-14.5,13.3
CCc1c(C)nc2ccc(Br)cc2c1Cl,-24.1,1.3,-30.9,-72.7,-18.1,14.7
CCCc1cc(-c2nc(N)ncc2-c2csc(C)n2)c(O)cc1OC,22.7,-1.6,7.6,29.9,14.8,-1.9
COc1ccccc1N1CCN(c2ccc3ccccc3n2)CC1,-53.3,12.6,34.7,-85.2,48.7,48.0*
Cc1nn(-c2ccccc2)c(C)c1/C=N/NC(=O)c1cc(-c2ccccc2)n[nH]1,82.1*,0.7,2.2,2.1,11.1,7.2
CCOC(=O)CNC(=O)CSc1nnc(SCC(=O)NCC(=O)OCC)s1,-5.1,-0.2,3.2,3.2,3.8,7.2
O=C(NNc1cc(N2CCOCC2)nc(N2CCOCC2)n1)c1ccc(Cl)c(Cl)c1,-3.9,0.7,26.9,14.1,-11.2,-13.4
COc1cc(Cn2c(-c3nonc3N)nc3ccccc32)ccc1C,96.2*,1.9,14.7,16.1,4.5,5.2
Cc1cc(C(=O)Nc2nc(C)c(C(=O)N(C)C)s2)ccc1[N+](=O)[O-],19.1,10.7,61.8*,-100.7,53.5*,17.1
CSc1cc(-c2ccc(Cl)cc2)n(Cc2ccccc2)c(=O)c1C#N,-3.0,1.2,-2.4,11.3,10.4,75.0*
Cn1cccc1C(=O)OCC(=O)Nc1ccc2c(c1)OCCO2,nt,nt,8.7,-20.1,70.7*,38.3
Cc1ccnc(NC(=O)Nc2ccc3c(c2)N(C)C(=O)CS3)c1,-96.9,-2.9,-12.8,-270.7,52.4*,0.1
COc1ccc(CNC(=O)CC[C@H]2O[C@@H](n3cc(C)c(=O)[nH]c3=O)C[C@@H]2O)cc1,nt,nt,-14.7,9.7,1.3,0.3
CCCN(CCC)c1nc(Cl)nc(NCc2ccco2)n1,14.0,1.1,7.3,26.4,75.5*,-3.2
COc1ccc(OCCNC(=O)C2(C)CCN2Cc2ccc3ccccc3c2)cc1 (stereo not drawn),nt,nt,17.7,21.7,-20.5,17.3
